# Test results as given in ChEMBL document CHEMBL1961873, “Compounds: GSK PKIS; Assays: Nanosyn kinase panel” (2012).
# Columns and labels:
# [1] = target: T1, 3-phosphoinositide-dependent protein kinase 1 (Homo sapiens) (UniProt O15530); details: at 0.1 µM;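 further: values are mean inhibition of PDK1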
# T1 sequence (whole entry): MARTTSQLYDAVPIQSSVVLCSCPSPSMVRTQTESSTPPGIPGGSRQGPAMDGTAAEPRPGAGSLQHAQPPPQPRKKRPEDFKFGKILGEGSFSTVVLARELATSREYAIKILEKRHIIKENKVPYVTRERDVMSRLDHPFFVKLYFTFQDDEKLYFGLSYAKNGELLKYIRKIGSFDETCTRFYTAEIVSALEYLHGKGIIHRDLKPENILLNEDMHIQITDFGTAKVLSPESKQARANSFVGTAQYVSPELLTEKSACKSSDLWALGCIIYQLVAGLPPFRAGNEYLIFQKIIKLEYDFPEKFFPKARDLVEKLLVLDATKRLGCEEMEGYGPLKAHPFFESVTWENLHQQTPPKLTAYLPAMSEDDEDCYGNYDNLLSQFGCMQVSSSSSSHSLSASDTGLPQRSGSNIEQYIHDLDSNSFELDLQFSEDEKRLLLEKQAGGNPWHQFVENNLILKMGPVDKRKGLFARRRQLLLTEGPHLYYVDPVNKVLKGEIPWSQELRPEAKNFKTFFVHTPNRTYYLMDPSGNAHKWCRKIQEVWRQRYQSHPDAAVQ
# [2] = target: cAMP-dependent protein kinase catalytic subunit alpha (Homo sapiens) (UniProt P17612); details: at 0.1 µM
# [3] = target: cAMP-dependent protein kinase catalytic subunit alpha (Homo sapiens) (UniProt P17612); details: at 1 µM
# [4] = target: Protein kinase C alpha type (Homo sapiens) (UniProt P17252); details: at 0.1 µM
# [5] = target: Protein kinase C alpha type (Homo sapiens) (UniProt P17252); details: at 1 µM
# [6] = target: Protein kinase C beta type (Homo sapiens) (UniProt P05771); details: at 0.1 µM
# [7] = target: Protein kinase C beta type (Homo sapiens) (UniProt P05771); details: at 1 µM
# [8] = target: Protein kinase C eta type (Homo sapiens) (UniProt P24723); details: at 0.1 µM
# [9] = target: Protein kinase C eta type (Homo sapiens) (UniProt P24723); details: at 1 µM
# [10] = target: Protein kinase C gamma type (Homo sapiens) (UniProt P05129); details: at 0.1 µM
# [11] = target: Protein kinase C gamma type (Homo sapiens) (UniProt P05129); details: at 1 µM
# [12] = target: T2, Protein kinase C iota type (Homo sapiens) (UniProt P41743); details: at 0.1 µM
# T2 sequence (whole entry): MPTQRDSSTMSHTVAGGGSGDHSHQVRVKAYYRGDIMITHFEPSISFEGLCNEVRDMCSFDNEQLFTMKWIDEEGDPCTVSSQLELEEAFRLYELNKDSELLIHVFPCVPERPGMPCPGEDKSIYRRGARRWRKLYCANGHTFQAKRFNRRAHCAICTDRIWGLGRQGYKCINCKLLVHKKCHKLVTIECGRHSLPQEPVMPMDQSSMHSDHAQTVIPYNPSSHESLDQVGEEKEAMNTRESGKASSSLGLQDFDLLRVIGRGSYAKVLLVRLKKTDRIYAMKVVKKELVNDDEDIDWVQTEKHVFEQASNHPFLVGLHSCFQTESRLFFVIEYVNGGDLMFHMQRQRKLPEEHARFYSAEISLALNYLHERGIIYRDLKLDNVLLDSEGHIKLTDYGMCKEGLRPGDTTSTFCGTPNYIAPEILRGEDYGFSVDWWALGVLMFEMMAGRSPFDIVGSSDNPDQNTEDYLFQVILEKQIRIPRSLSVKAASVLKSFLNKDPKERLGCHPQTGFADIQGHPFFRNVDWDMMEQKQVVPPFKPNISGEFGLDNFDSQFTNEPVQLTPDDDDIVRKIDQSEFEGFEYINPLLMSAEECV
# [13] = target: T2, Protein kinase C iota type (Homo sapiens); details: at 1 µM
# [14] = target: Protein kinase C theta type (Homo sapiens) (UniProt Q04759); details: at 0.1 µM
# [15] = target: Protein kinase C theta type (Homo sapiens) (UniProt Q04759); details: at 1 µM
# [16] = target: Protein kinase C beta type (Homo sapiens) (UniProt P05771); details: at 0.1 µM; remark: listed apart in the source
# [17] = target: Protein kinase C beta type (Homo sapiens) (UniProt P05771); details: at 1 µM; remark: listed apart in the source
# [18] = target: T3, Serine/threonine-protein kinase D1 (Homo sapiens) (UniProt Q15139); details: at 0.1 µM
# T3 sequence (whole entry): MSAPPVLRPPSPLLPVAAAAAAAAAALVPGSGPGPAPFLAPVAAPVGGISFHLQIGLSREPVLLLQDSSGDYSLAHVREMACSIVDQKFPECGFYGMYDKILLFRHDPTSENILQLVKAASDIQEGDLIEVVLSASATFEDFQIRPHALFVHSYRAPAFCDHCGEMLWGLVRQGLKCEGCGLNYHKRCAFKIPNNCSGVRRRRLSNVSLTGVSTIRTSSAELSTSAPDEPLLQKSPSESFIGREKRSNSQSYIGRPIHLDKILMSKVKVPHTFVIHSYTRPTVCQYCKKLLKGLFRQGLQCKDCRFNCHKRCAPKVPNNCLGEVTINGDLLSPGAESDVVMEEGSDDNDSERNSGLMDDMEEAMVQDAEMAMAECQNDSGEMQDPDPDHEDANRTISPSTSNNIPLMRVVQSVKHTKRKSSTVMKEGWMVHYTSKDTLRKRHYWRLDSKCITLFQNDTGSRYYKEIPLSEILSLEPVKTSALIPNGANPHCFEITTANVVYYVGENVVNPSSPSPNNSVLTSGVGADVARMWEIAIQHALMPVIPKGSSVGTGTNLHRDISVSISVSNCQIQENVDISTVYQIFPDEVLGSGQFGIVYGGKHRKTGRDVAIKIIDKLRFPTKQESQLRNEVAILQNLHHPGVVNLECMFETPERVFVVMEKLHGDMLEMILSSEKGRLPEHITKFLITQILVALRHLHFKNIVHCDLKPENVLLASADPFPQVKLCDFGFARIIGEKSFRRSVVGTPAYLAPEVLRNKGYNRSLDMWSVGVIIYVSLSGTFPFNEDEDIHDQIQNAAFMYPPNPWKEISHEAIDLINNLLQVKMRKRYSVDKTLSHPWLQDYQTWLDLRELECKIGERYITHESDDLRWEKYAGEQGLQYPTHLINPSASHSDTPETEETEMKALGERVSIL
# [19] = target: T3, Serine/threonine-protein kinase D1 (Homo sapiens); details: at 1 µM
# [20] = target: T4, Serine/threonine-protein kinase D2 (Homo sapiens) (UniProt Q9BZL6); details: at 0.1 µM;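 further: reported percent inhibition values are means, part of the GSK PKIS kinase panel screen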
# T4 sequence (whole entry): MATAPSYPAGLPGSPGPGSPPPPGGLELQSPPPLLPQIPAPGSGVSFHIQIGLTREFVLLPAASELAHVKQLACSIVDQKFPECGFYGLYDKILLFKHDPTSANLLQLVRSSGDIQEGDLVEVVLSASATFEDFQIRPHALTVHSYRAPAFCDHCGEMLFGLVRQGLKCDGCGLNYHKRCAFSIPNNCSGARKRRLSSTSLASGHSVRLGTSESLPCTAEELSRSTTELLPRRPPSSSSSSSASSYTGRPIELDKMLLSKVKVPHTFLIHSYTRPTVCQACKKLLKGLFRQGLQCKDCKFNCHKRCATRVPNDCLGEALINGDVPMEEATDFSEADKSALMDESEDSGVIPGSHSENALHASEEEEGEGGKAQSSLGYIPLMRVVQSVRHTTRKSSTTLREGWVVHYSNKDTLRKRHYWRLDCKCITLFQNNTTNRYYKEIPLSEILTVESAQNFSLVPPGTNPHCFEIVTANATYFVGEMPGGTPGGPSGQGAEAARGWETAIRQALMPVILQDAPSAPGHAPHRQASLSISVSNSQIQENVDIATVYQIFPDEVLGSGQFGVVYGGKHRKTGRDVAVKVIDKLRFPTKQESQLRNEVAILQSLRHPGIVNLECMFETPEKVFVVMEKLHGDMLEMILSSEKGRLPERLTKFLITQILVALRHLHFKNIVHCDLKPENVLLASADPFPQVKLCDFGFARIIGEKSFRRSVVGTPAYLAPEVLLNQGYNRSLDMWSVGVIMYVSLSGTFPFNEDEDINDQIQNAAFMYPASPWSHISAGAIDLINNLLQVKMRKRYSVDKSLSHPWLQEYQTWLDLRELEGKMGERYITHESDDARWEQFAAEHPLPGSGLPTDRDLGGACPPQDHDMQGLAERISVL
# Sequence of Protein kinase C eta type (Homo sapiens) (P24723 whole entry): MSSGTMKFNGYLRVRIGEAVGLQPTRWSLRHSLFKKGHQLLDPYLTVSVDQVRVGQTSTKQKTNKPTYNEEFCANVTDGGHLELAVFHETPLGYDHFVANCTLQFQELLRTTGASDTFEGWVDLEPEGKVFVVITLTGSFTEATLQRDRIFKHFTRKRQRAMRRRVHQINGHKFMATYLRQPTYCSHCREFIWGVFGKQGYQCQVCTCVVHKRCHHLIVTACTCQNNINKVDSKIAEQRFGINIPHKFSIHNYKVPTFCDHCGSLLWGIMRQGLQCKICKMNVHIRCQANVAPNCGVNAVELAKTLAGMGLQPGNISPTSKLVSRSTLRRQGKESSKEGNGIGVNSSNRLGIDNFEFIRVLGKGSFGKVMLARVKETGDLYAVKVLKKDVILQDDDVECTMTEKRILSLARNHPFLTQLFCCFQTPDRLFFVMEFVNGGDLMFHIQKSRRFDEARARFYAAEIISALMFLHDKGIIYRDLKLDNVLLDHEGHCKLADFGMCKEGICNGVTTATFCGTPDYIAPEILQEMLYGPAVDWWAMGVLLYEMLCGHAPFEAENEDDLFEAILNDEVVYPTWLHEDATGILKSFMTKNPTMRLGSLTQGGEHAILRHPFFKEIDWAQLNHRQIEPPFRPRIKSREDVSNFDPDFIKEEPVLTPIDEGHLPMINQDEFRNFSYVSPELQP
# Sequence of Protein kinase C theta type (Homo sapiens) (Q04759 whole entry, looked up): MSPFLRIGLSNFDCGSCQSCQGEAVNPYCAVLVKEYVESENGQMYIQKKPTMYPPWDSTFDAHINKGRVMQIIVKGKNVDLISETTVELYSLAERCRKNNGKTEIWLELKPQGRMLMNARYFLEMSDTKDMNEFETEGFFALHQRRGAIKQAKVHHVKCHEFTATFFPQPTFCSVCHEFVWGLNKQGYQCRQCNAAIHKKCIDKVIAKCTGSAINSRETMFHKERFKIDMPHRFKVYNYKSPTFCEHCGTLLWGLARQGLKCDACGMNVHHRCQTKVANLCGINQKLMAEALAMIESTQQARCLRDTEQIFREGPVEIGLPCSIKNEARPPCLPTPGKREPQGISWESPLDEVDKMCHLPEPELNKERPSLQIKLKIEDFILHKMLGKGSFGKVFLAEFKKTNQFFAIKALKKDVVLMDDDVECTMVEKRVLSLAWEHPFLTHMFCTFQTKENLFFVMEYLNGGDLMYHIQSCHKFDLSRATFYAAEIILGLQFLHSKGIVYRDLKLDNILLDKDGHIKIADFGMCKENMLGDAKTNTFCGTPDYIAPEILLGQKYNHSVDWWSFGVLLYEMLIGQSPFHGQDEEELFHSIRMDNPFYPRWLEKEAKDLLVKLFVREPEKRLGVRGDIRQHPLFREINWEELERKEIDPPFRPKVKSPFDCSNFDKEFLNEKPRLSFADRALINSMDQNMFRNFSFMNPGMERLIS
# Sequence of Protein kinase C beta type (Homo sapiens) (P05771 2-671 limits assumed): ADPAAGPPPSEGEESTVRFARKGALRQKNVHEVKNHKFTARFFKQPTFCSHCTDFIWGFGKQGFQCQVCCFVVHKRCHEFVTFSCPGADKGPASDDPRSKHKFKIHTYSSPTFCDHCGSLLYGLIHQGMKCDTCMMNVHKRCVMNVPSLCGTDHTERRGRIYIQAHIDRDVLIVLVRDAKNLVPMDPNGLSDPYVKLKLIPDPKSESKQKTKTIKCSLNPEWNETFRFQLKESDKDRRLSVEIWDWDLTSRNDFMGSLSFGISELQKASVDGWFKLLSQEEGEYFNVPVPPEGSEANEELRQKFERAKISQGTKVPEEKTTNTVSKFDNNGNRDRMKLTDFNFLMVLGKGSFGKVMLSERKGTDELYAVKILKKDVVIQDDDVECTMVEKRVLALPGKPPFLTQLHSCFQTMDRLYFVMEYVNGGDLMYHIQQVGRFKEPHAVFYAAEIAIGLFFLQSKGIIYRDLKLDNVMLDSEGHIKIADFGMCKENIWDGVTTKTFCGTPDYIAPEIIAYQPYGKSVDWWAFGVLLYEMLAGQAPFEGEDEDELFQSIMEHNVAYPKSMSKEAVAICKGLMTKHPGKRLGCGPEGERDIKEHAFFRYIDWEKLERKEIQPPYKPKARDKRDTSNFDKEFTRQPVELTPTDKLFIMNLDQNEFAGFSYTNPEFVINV
SMILES,inhibition [1],inhibition [2],inhibition [3],inhibition [4],inhibition [5],inhibition [6],inhibition [7],inhibition [8],inhibition [9],inhibition [10],inhibition [11],inhibition [12],inhibition [13],inhibition [14],inhibition [15],inhibition [16],inhibition [17],inhibition [18],inhibition [19],inhibition [20]
Cc1cc(-c2ccco2)cc(C)c1/C=C/c1cncc(-c2nn[nH]n2)c1,-0.25%,-2.7%,1.88%,0.15%,0.97%,-0.49%,0.6%,1.26%,2.42%,0.18%,1.85%,0.32%,-0.83%,0.29%,-0.04%,-0.04%,-0.06%,0.58%,2.09%,0.97%
COc1cc2c(cc1Nc1nc(Nc3ccsc3C(N)=O)c3cc[nH]c3n1)N(C(=O)CN(C)C)CCC2,0.7%,4.62%,3.81%,1.91%,10.2%,-0.18%,1.94%,1.28%,3.46%,,,-0.4%,-0.5%,4.39%,10.2%,-1.27%,2.49%,3.95%,19.8%,12.2%
COc1cccc(COc2cc(-n3cnc4ccccc43)sc2C(N)=O)c1,12.1%,2.47%,0.86%,-0.54%,0%,-0.69%,0.94%,0.43%,1.12%,1.09%,3.94%,-0.74%,-0.85%,1.23%,1.18%,0.72%,1.77%,0.37%,1.82%,1.64%
CCn1c(-c2nonc2N)nc2c(C#CCN)ncc(OCCCN)c21,1.2%,7.1%,,1.06%,4.21%,14.7%,47.8%,19.6%,73.4%,3.97%,4.01%,2.51%,16.5%,6.73%,38.6%,4.07%,12%,-1.16%,-3.02%,-2.14%
COc1cc(C=NNc2ncnc3c2cnn3Cc2ccccc2)ccc1O,-3.37%,-0.54%,5.93%,-0.63%,3.5%,0.36%,3.19%,-5.63%,-0.89%,-2.68%,2.96%,-1.06%,-0.54%,-1.05%,1.99%,-1.09%,1.44%,-4.01%,-1.69%,-3.31%
NS(=O)(=O)c1ccc(N/C=C2\C(=O)Nc3ccc4ncsc4c32)cc1,20.8%,2.9%,6.91%,1.26%,3.04%,-0.49%,,1.67%,6.53%,1.16%,5.52%,1.93%,2.78%,3.02%,6.57%,1.34%,3.28%,22.4%,67.3%,16.3%
Fc1ccc(-c2ncn(C3CCNCC3)c2-c2ccnc(Oc3ccccc3)n2)cc1,0.7%,7.46%,43.6%,-3.5%,-0.8%,0.95%,8.43%,3.65%,1.37%,0.03%,2.28%,0.81%,1.84%,1.21%,1.59%,1.22%,5.65%,-1.04%,0.79%,-1.14%
NS(=O)(=O)c1ccc(-c2ccc3c(NC(=O)C4CC4)n[nH]c3c2)cc1,2.67%,1.34%,1.63%,0.82%,0.13%,-1.4%,-0.63%,3.31%,-0.1%,-1.07%,0.37%,1.06%,3.22%,1.13%,-0.43%,0.67%,1.78%,1.17%,1.47%,1.52%
CCn1c(-c2nonc2N)nc2c(C#CC(C)(C)O)ncc(OC[C@@H]3CCCN3)c21,0.24%,68.7%,81.2%,2.42%,18.4%,30.1%,61.3%,87.1%,96.3%,9.3%,44.6%,0.62%,11.4%,30%,72.3%,7.63%,37.1%,2.68%,19.2%,4.02%
NC(=O)c1sc(-n2cnc3cc(C(F)(F)F)ccc32)cc1OCc1ccccc1Br,2.62%,2.16%,1.95%,0.19%,1.07%,0.86%,-1.32%,3.02%,-0.28%,0.48%,2.52%,0.97%,0.63%,0.18%,0.55%,0.4%,0.57%,1.33%,1.94%,1.96%
CCn1c(-c2nonc2N)nc2c(C#CC(C)(C)O)nc(O[C@@H](CN)c3ccccc3)cc21,3.51%,80.3%,81.6%,15.8%,69.7%,44.8%,71.4%,96.3%,99%,54.7%,81.1%,3.68%,26.4%,73.5%,84.8%,49.2%,80.5%,8.23%,61.6%,9.02%
Nc1nonc1-c1nc2cnccc2n1C1CCCCC1,0.3%,19.5%,,2.45%,38.4%,31%,65.3%,42.3%,88.5%,8.45%,49%,-0.01%,4.76%,10.3%,55.2%,6.66%,33.7%,-0.73%,2.75%,-1.07%
CCn1c(-c2nonc2N)nc2c(C#CC(C)(C)O)ncc(OCC3CCNCC3)c21,2.18%,44.1%,,-1.9%,13.4%,29.9%,64.4%,83.7%,97.8%,6.74%,39.9%,-0.7%,13.5%,21.5%,65.5%,8.97%,37.6%,-0.45%,6.01%,-0.27%
COc1cccc(-n2ncc3c(N/N=C/c4ccncc4)ncnc32)c1,3.34%,1.96%,4.25%,2.71%,8.07%,1.63%,7.79%,4.72%,2.1%,1.76%,7.85%,3.39%,13.1%,2.97%,5.71%,2.37%,9.57%,4.37%,10.1%,4.75%
